In PubChem BioAssay (NCI):
“And” between values parts separate entries of the source, which are not always exact repeats. Identical values can stand only once. Compounds without any hit were thinned out: in the full panel of roughly 83,000, 20% have a hit.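 Values shown are percent growth following 48 h exposure of cells in 96-well plates to a single concentration of compound; below 10 was considered active.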 A structure can be active in one record and inactive in another. The source made the active and inactive calls.

Columns and labels:
Assay in all cases: NCI-60 one-dose screen, 48 h (100 = growth as untreated, 0 = no growth, -100 = all killed)
Details in all cases: 10 µM unless noted
SR leukemia = test system: SR leukemia
RPMI-8226 leukemia = test system: RPMI-8226 leukemia
OVCAR-8 ovarian = test system: OVCAR-8 ovarian
OVCAR-4 ovarian = test system: OVCAR-4 ovarian
IGROV1 ovarian = test system: IGROV1 ovarian
OVCAR-3 ovarian = test system: OVCAR-3 ovarian
HS 578T breast = test system: HS 578T breast
NCI/ADR-RES ovarian = test system: NCI/ADR-RES ovarian
SK-OV-3 ovarian = test system: SK-OV-3 ovarian
OVCAR-5 ovarian = test system: OVCAR-5 ovarian

Measured: growth

CCN(CC)CCNc1ccc(C)c2sc3ccccc3c(=O)c12 (tested in a mixture with another compound)
inactive: OVCAR-8 ovarian 23.7% and 32.3% | OVCAR-4 ovarian 40.7% and 53.3% | OVCAR-3 ovarian 58.9% and 62.8% | HS 578T breast 122% and 81.6% | NCI/ADR-RES ovarian 43.1% and 43%
active: IGROV1 ovarian -29.6% and 3.62%
10.1% (inactive) and -9.01% (active): RPMI-8226 leukemia
8.47% (active) and 20% (inactive): SR leukemia

CCC(C)C1(C2CCCC2)NC(=O)NC1=O (stereo not given)
inactive: SR leukemia 92% | RPMI-8226 leukemia 93.9% and 106% | OVCAR-8 ovarian 108% and 99.9% | OVCAR-4 ovarian 102% | SK-OV-3 ovarian 99.7% and 109% | IGROV1 ovarian 117% and 119% | OVCAR-3 ovarian 106% and 115% | HS 578T breast 107% and 103% | NCI/ADR-RES ovarian 109% and 104%

COc1ccc(Cn2c(NCCN=C(N)N)nc(=O)n(Cc3ccc(F)cc3)c2=O)cc1
inactive: SR leukemia 85.5% | RPMI-8226 leukemia 87.9% and 92.2% | OVCAR-8 ovarian 101% and 99.9% | OVCAR-4 ovarian 101% and 92.5% | SK-OV-3 ovarian 98.8% and 96.2% | IGROV1 ovarian 90.3% and 103% | OVCAR-3 ovarian 96.5% and 104% | HS 578T breast 87.5% and 66.2% | NCI/ADR-RES ovarian 114% and 103%

CCN(CC)CCc1nc(-c2ccccc2)no1
inactive: RPMI-8226 leukemia 60.9% and 98.7% | OVCAR-8 ovarian 83.9% and 94.4% | OVCAR-5 ovarian 98.6% and 114% | OVCAR-4 ovarian 76.7% and 103% | SK-OV-3 ovarian 98.2% and 99.6% | IGROV1 ovarian 78.7% and 112% | OVCAR-3 ovarian 73.2% and 112% | HS 578T breast 98% | NCI/ADR-RES ovarian 89.8% and 99.4%

CCOc1ccc2nc3cc(N)ccc3c(N)c2c1
inactive: RPMI-8226 leukemia 113% and 86.4% | OVCAR-8 ovarian 28.9% and 29.6% | OVCAR-5 ovarian 94.1% and 99.6% | OVCAR-4 ovarian 56.6% and 49.2% | SK-OV-3 ovarian 61% and 76.5% | IGROV1 ovarian 69.9% and 99.4% | OVCAR-3 ovarian 35.3% and 22.8% | HS 578T breast 28.8% | NCI/ADR-RES ovarian 88.4% and 71.8%

CN1C(=O)C(N=Nc2ccc([N+](=O)[O-])cc2)SC1=S (stereo not given)
inactive: RPMI-8226 leukemia 32.7% and 10.8% | OVCAR-8 ovarian 70.7% and 72.4% | OVCAR-5 ovarian 56.2% and 51.5% | OVCAR-4 ovarian 65.8% and 76.7% | SK-OV-3 ovarian 66.6% and 69.2% | IGROV1 ovarian 56.7% and 71.7% | OVCAR-3 ovarian 59.3% and 62.7% | HS 578T breast 72.6% and 71%

Nc1ccn(C2OC(CO)C(O)C2O)c(=O)n1 (stereo not given)
inactive: SR leukemia 14.8% | OVCAR-8 ovarian 40.1% and 97.2% and 101% | OVCAR-4 ovarian 99.9% [middle of 4 runs] | IGROV1 ovarian 50.9% and 10.1% and 106%

Nc1ccc2ccc(N)cc2c1
inactive: SR leukemia 36.8% | RPMI-8226 leukemia 84.6% | OVCAR-8 ovarian 82% | OVCAR-4 ovarian 40% | SK-OV-3 ovarian 91.6% | IGROV1 ovarian 73.6% | OVCAR-3 ovarian 25.5% | HS 578T breast 104% | NCI/ADR-RES ovarian 73.5%

CCOC(=O)c1sc(N)nc1-c1ccccc1
inactive: SR leukemia 90.2% | RPMI-8226 leukemia 99.1% | OVCAR-8 ovarian 108% | OVCAR-4 ovarian 106% | SK-OV-3 ovarian 93.7% | IGROV1 ovarian 101% | OVCAR-3 ovarian 108% | HS 578T breast 106% | NCI/ADR-RES ovarian 104%

CC(C)Cc1ccc(C(C)C(=O)NCc2ccc(Cn3c(=O)sn(CCCI)c3=O)cc2)cc1 (stereo not given)
88.2% (inactive) and -82.1% (active): IGROV1 ovarian
92.7% (inactive) and -86% (active): OVCAR-3 ovarian
96.5% (inactive) and -19.8% (active): RPMI-8226 leukemia
96.3% (inactive) and -30.2% (active): OVCAR-8 ovarian
56.4% (inactive) and 2.84% (active): SR leukemia
84.9% (inactive) and -53.2% (active): OVCAR-4 ovarian
inactive: SK-OV-3 ovarian 70.9%
92.1% (inactive) and -1.05% (active): HS 578T breast
106% (inactive) and -18.5% (active): NCI/ADR-RES ovarian

CC1(C)C2CCC1(CS(=O)(=O)O)C(=O)C2 (stereo not given)
inactive: OVCAR-4 ovarian 95.1% | HS 578T breast 112%

Cc1cc(N=Nc2ccc(C)c(N=Nc3cc(C)c(N)cc3N)c2)c(N)cc1N
inactive: SR leukemia 97.9% and 35.1% | RPMI-8226 leukemia 43.6% and 88.2% | OVCAR-8 ovarian 98.9% and 102% | OVCAR-4 ovarian 86.6% and 75.5% | SK-OV-3 ovarian 91% and 95.2% | IGROV1 ovarian 36.8% and 53.5% | OVCAR-3 ovarian 89.3% and 63.1% | HS 578T breast 89.4% and 88.8% | NCI/ADR-RES ovarian 92.4% and 84%

CC(=O)C(/C=N/C(N)=O)=C(/C)O
inactive: SR leukemia 96.9% | RPMI-8226 leukemia 112% | OVCAR-8 ovarian 104% | OVCAR-4 ovarian 114% | IGROV1 ovarian 114% | OVCAR-3 ovarian 121% | HS 578T breast 108% | NCI/ADR-RES ovarian 99.4%

COc1ccc(-c2ncnc3c2ncn3C/C=C/CCl)cc1
inactive: RPMI-8226 leukemia 52.1% and 67.4% | OVCAR-8 ovarian 67.2% and 69.5% | OVCAR-5 ovarian 114% and 105% | OVCAR-4 ovarian 53.3% and 56.7% | SK-OV-3 ovarian 111% and 109% | IGROV1 ovarian 93.8% and 82.9% | OVCAR-3 ovarian 77.6% and 99% | HS 578T breast 131% and 111% | NCI/ADR-RES ovarian 76.9% and 86.3%

OCCN1CCN(CCO)CC1
inactive: SR leukemia 99.5% and 117% and 98.8% | RPMI-8226 leukemia 100% and 95.5% | OVCAR-8 ovarian 101% and 97.4% | OVCAR-4 ovarian 124% and 97.7% | SK-OV-3 ovarian 104% and 106% and 109% | IGROV1 ovarian 113% and 90.8% and 112% | OVCAR-3 ovarian 119% and 108% and 109% | HS 578T breast 106% and 98.7% and 112% | NCI/ADR-RES ovarian 100% and 94% and 120%

Cc1c(Cl)cccc1NCN1C(=O)c2ccccc2C1=O
inactive: RPMI-8226 leukemia 105% | OVCAR-8 ovarian 99.8% | OVCAR-5 ovarian 107% | OVCAR-4 ovarian 108% | SK-OV-3 ovarian 106% | IGROV1 ovarian 116% | OVCAR-3 ovarian 114% | HS 578T breast 118% | NCI/ADR-RES ovarian 110%

Cc1ccc(S(=O)(=O)Nc2ccc3cc([N+](=O)[O-])ccc3c2[N+](=O)[O-])cc1
inactive: SR leukemia 91.8% and 64.3% | RPMI-8226 leukemia 51.6% and 38.2% | OVCAR-8 ovarian 81.3% and 96.4% | OVCAR-4 ovarian 81.4% and 106% | SK-OV-3 ovarian 78% and 103% | IGROV1 ovarian 75.1% and 88.1% | OVCAR-3 ovarian 46% and 98.9% | HS 578T breast 77.3% and 94.7% | NCI/ADR-RES ovarian 79.5% and 105%

O=C(Oc1cccc(OC(=O)c2ccccc2)c1)c1ccccc1
inactive: SR leukemia 94.4% | RPMI-8226 leukemia 69.9% and 104% | OVCAR-8 ovarian 110% | OVCAR-4 ovarian 97.3% and 92.1% | SK-OV-3 ovarian 126% and 97.4% | IGROV1 ovarian 109% | OVCAR-3 ovarian 76.3% and 101% | HS 578T breast 78.4% and 102% | NCI/ADR-RES ovarian 95.5% and 97.7%

Nc1nc(SC/C=C/CCl)c2[nH]cnc2n1
inactive: SR leukemia 77.5% | RPMI-8226 leukemia 100% | OVCAR-8 ovarian 103% and 97.6% | OVCAR-4 ovarian 116% and 100% | SK-OV-3 ovarian 99.4% and 112% | IGROV1 ovarian 114% and 97.3% | OVCAR-3 ovarian 117% and 120% | HS 578T breast 112% and 125% | NCI/ADR-RES ovarian 103% and 106%

COc1ccc(CCN(C)CCCC(C#N)(c2ccc(OC)c(OC)c2)C(C)C)cc1OC (stereo not given)
inactive: SR leukemia 80.8% and 94.1% and 90.1% | RPMI-8226 leukemia 83.9% and 83.6% and 94.5% | OVCAR-8 ovarian 97.5% and 93.2% | OVCAR-4 ovarian 85.1% and 104% | SK-OV-3 ovarian 101% and 98.3% and 97.9% | IGROV1 ovarian 98.7% and 94.4% | OVCAR-3 ovarian 103% and 101% and 96% | HS 578T breast 99.8% and 88.1% and 93.6% | NCI/ADR-RES ovarian 86.6% and 92% and 86.1%
